Measurements reported in PubChem BioAssay (NCATS).
Where “and” joins values, the source holds several entries; their conditions need not be identical. Equal entries are not always repeated. Records with an inconclusive call do not appear. Where a call stands in place of a potency, no number is given. Calls of active or inactive are those of the source. Unless noted, the call rests on the fitted dose curve; in most records, active means well fitted curve in the direction sought with a large enough effect; inconclusive means small, poorly fitted or top-dose-only effect, or another doubt; inactive means no such curve, though single readings can be large; an effect the other way counts as inactive or inconclusive.

Experiments:
[1] = Cell Viability - N2a (AID 540); conditions: N2a mouse neuroblastoma cell viability; activity change, negative = cytotoxicity: at 92.2 µM (top of the series);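 further: cells exposed to compound for 40 h at 37 °C; nearly all actives have a fitted effect of over 45% in size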
Method in brief: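 Cytotoxicity was scored as loss of cellular ATP in N2a cells, a mouse neuroblastoma line. Compounds are applied in a qHTS concentration series for 40 hr at 37 °C.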

[2] = Cellular Toxicity (caspase-3) BJ (AID 658); conditions: BJ fibroblasts, luminescence, normalized: DMSO 0%, staurosporine 100%; series mostly up to 91.7 µM
Method in brief: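 Caspase-Glo 3/7 luminescence, read 1 hr after reagent at room temperature, in normal BJ fibroblasts exposed 16 hours at 37 °C. AC50 values from Hill-equation concentration-response, scaled between DMSO basal and 10 uM staurosporine as 100%.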

[3] = target: Estrogen receptor (Homo sapiens) (UniProt P03372); assay: qHTS assay for small molecule antagonists of estrogen receptor alpha signaling (AID 588513; active means well fitted curve in the direction sought with a large enough effect in the signal ratio, with a control signal flat, not every such curve was filed as active; the % refers to the signal ratio); conditions: ER-alpha-UAS-bla HEK293, beta-lactamase ratio, antagonist mode; series mostly up to 76.9 µM
Method in brief: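 Beta-lactamase reporter, antagonist mode, HEK 293 GripTite cells; 0.5nM E2 stimulus, 18 h, 37 C; CCF4 dye 2 h RT; fluorescence. IC50 and efficacy from Hill fits, normalized to E2 and DMSO.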

[4] = target: Estrogen receptor (Homo sapiens) (UniProt P03372); assay: qHTS assay for small molecule agonists of estrogen receptor alpha signaling (AID 588514; calls by dose curve; further: nearly all actives have a fitted effect of over 70% in size); conditions: ER-alpha-UAS-bla HEK293, beta-lactamase ratio, 18 h; series mostly up to 76.8 µM
Method in brief: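 Efficacy is expressed against 20 nM 17-beta-estradiol (100%) and DMSO basal (0%); EC50 from Hill equation. Assay: beta-lactamase reporter in ER-alpha-UAS-bla HEK 293 cells, 18 h compound incubation, CCF4 detection.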

[5] = qHTS assay for small molecule agonists of the antioxidant response element (ARE) signaling pathway (AID 651741; active means well fitted activation curve with a large enough effect in the signal ratio; the % refers to the signal ratio; further: potency means the concentration at half of the fitted maximal effect); conditions: HepG2 ARE-bla reporter, beta-lactamase FRET ratio, 16 h; series mostly up to 96 µM
Method in brief: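 Beta-lactamase reporter under ARE control in HepG2 cells, 2,000 per well, was induced by 16 h compound treatment at 37 C. Read-out was fluorescence from LiveBLAzer B/G FRET substrate after 2 h at room temperature.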

[6] = qHTS assay for small molecule activators of the p53 signaling pathway (AID 651743; active means well fitted activation curve with a large enough effect in the signal ratio, not every such curve was filed as active; the % refers to the signal ratio); conditions: HCT-116 p53RE-bla, beta-lactamase FRET ratio, 16 h; activation: stronger effect = higher value
Method in brief: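 After 16 hours compound treatment at 37 C, HCT-116 cells stably expressing p53RE-driven beta-lactamase were loaded with LiveBLAzer B/G FRET substrate for 2 hours at room temperature. Fluorescence intensity served as the p53 activation read-out.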

[7] = qHTS assay for small molecule disruptors of the mitochondrial membrane potential - 1 hr assay (AID 651754; calls by dose curve; further: nearly all actives have a fitted effect of over 35% in size; further: potency means the concentration at half of the fitted maximal effect); conditions: series mostly up to 92.2 µM
Method in brief: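 Loss of mitochondrial potential shifts the cationic dye from red mitochondrial aggregates to green cytoplasmic monomers. Cells (HepG2) are treated with compound for 1 hr before a 30 min dye incubation at 37C.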

[8] = qHTS assay for environmental chemicals that activate the Aryl hydrocarbon Receptor (AhR) signaling pathway (AID 651777); conditions: 1A2-DRE human hepatoma cells, luciferase, 24 h; activation: stronger effect = higher value; further: nearly all actives have a fitted effect of over 15% in size
Method in brief: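 Reporter gene assay: hepatoma cells with DRE/CYP1A2-luciferase, 24 hr compound incubation at 37 C, 5% CO2, luminescence after One-Glo (30 min, RT).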

[9] = target: Nuclear receptor ROR-gamma (Homo sapiens) (UniProt P51449); assay: qHTS assay for small molecule antagonists of the retinoid-related orphan receptor gamma (ROR-gamma) signaling pathway (AID 651802); conditions: ROR-gamma antagonist cell reporter assay; series mostly up to 92.2 µM; further: nearly all actives have a fitted effect of over 60% in size; further: potency means the concentration at half of the fitted maximal effect
Method in brief: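 Steps: cells dispensed; compound or DMSO transferred by pin tool; doxycycline added to induce the ROR response element-driven luciferase; plates held 16hr at 37C; ONE-Glo added and luminescence measured.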

[10] = qHTS assay for small molecule antagonists of the retinoid-related orphan receptor gamma (ROR-gamma) signaling pathway - cell viability counter screen (AID 720652; active means well fitted curve in the direction sought with a large enough effect in the repeat runs; an effect the other way counts as inactive or inconclusive;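 further: CHO reporter cells with doxycycline-induced ROR-gamma expression; compound exposure lasted 16 hr before ATP read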); conditions: RORgamma reporter cell line viability counter screen; series mostly up to 92.2 µM
Method in brief: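 Steps: seed CHO cells bearing TET-inducible ROR and ROR response element-luciferase; rest 5 hr at 37 C; add compound, then doxycycline; incubate 16 hr; add CellTiter-Glo and read luminescence as ATP-based viability.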

[11] = target: Cytochrome P450 3A4 (Homo sapiens) (UniProt P08684); assay: qHTS Assay for Inhibitors and Substrates of Cytochrome P450 3A4 (AID 884); conditions: recombinant CYP3A4, Luciferin-PPXE luminescence; series mostly up to 57.1 µM; further: nearly all actives have a fitted effect of over 50% in size; further: potency means the concentration at half of the fitted maximal effect
Method in brief: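 Luminescent readout of luciferin produced by CYP3A4 (20 nM) dealkylation of Luciferin-PPXE, 25 uM (its KM). NADPH-driven reaction ran 60 min at RT after 10 min compound preincubation; data scaled to 57 uM ketoconazole as 100% inhibition.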

[12] = target: Glucocorticoid receptor (Homo sapiens) (UniProt P04150); assay: qHTS assay for small molecule agonists of glucocorticoid receptor signaling (AID 588532; active means well fitted curve in the direction sought with a large enough effect in the signal ratio, with a control signal flat; the % refers to the signal ratio); conditions: HeLa MMTV-bla, beta-lactamase ratio, agonist, 18 h; stronger effect = higher value; percent of dexamethasone control, DMSO zero
Method in brief: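 Agonist-mode qHTS: GRE-driven beta-lactamase in HeLa cells exposed 18 h to titrated compounds (up to 92 uM), then CCF4 ratio read after 2 h at RT; Hill-fitted EC50, efficacy relative to 0.1 uM dexamethasone.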

[13] = target: Peroxisome proliferator-activated receptor delta (Homo sapiens) (UniProt Q03181); assay: qHTS assay for small molecule agonists of peroxisome proliferator-activated receptor delta signaling (AID 588534; calls by dose curve); conditions: HEK293T PPARdelta-UAS-bla, beta-lactamase ratio, 18 h; series mostly up to 76.7 µM
Method in brief: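 Agonist-mode qHTS; reporter cells, 5 hrs 37 C pre-incubation; compound titration, 18 hrs 37 C; CCF4 dye, 2 hrs RT; fluorescence read. EC50/efficacy via Hill fit.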

[14] = target: Vitamin D3 receptor (Homo sapiens) (UniProt P11473); assay: qHTS assay for small molecule antagonists of vitamin D receptor signaling (AID 588541; calls by dose curve;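 further: receptor activated by calcitriol during compound treatment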); conditions: HEK293T VDR-UAS-bla, beta-lactamase ratio, antagonist mode; series mostly up to 76.7 µM
Method in brief: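 Antagonist-mode beta-lactamase reporter assay: HEK293T VDR-UAS-bla cells were exposed to titrated compound alongside 1-alpha,25-dihydroxyvitamin D3 at 3 nM final for 16 h. Values were normalized to the 50 nM agonist control and DMSO basal, with IC50 and efficacy from Hill equation fits.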

[15] = target: Voltage-gated inwardly rectifying potassium channel KCNH2 (Homo sapiens) (UniProt Q12809); assay: qHTS Assay for Small Molecule Inhibitors of the Human hERG Channel Activity (AID 588834); conditions: U2OS BacMam hERG, FluxOR thallium flux fluorescence; series mostly up to 92.2 µM;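 further: top concentration of the series differs between compounds; lower thallium flux fluorescence means stronger hERG block; nearly all actives have a fitted effect of over 50% in size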
Method in brief: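 Thallium-flux (FluxOR) read-out on FDSS: fluorescence read 10 s before and 2 min after stimulation buffer. hERG-BacMam-transduced U2OS cells, compound exposure about 10 min. AC50 by standard Hill equation.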

[16] = qHTS assay for small molecule activators of the nuclear factor-kappa B (NF-kB) signaling pathway (AID 651749; active means well fitted activation curve with a large enough effect in the signal ratio; the % refers to the signal ratio); conditions: NF-kB-bla ME-180 cells, beta-lactamase FRET ratio, 16 h; stronger effect = higher value
Method in brief: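 Activation measured after 16 hr compound treatment at 37C, 5% CO2, of 2,000 ME-180 cells/well stably expressing an NF-kB response element–driven beta-lactamase reporter, via FRET-disruption fluorescence.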

[17] = target: Peroxisome proliferator-activated receptor gamma (Homo sapiens) (UniProt P37231); assay: qHTS assay for small molecule antagonists of peroxisome proliferator-activated receptor gamma signaling (AID 588537; active means well fitted inhibition curve with a large enough effect in the signal ratio, with a control signal flat, not every such curve was filed as active; the % refers to the signal ratio;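 further: reporter cells co-stimulated with 50 nM rosiglitazone agonist during compound treatment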); conditions: HEK293 PPARg-UAS-bla, beta-lactamase ratio, antagonist mode; series mostly up to 76.8 µM
Method in brief: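 Antagonist-mode β-lactamase reporter screen run as a titration series. HEK293 PPARγ-UAS-bla cells are stimulated with rosiglitazone (50 nM final) for 16 h, then CCF4 is read at 460/530 nm. Data are scaled between DMSO and rosiglitazone and fitted to the Hill equation.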

[18] = target: Glucocorticoid receptor (Homo sapiens) (UniProt P04150); assay: qHTS assay for small molecule antagonists of glucocorticoid receptor signaling (AID 588533; active means well fitted inhibition curve with a large enough effect in the signal ratio, with a control signal flat, not every such curve was filed as active; the % refers to the signal ratio;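 further: cells stimulated with 2 nM dexamethasone as agonist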); conditions: HeLa MMTV-bla, GRE beta-lactamase ratio, antagonist mode, 18 h; series mostly up to 76.8 µM
Method in brief: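 Antagonist-mode qHTS: compound titrations added to GRE-bla HeLa cells, then dexamethasone 2 nM final; 18 h, 37 C. CCF4 FRET fluorescence normalized to dexamethasone and DMSO; IC50 from Hill fit.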

[19] = qHTS assay for small molecule antagonists of peroxisome proliferator-activated receptor delta signaling (AID 588535; active means well fitted inhibition curve with a large enough effect in the signal ratio, with a control signal flat, not every such curve was filed as active; the % refers to the signal ratio;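 on max response: cells co-treated with a PPAR-delta agonist as stimulator during compound exposure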); conditions: HEK293T PPARd-UAS-bla, beta-lactamase FRET ratio, 18 h; 460 nm channel
Method in brief: (§1)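 Titrations were run on PPAR-delta-UAS-bla HEK293T cells in charcoal/dextran-stripped serum, incubated 18 h at 37 C. CCF4 fluorescence (460/530 nm) after 2 h RT; Hill equation yields IC50 and maximal response.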

[20] = target: Peroxisome proliferator-activated receptor delta (Homo sapiens) (UniProt Q03181); assay: as above; conditions: HEK293T PPARd-UAS-bla, beta-lactamase FRET ratio, 18 h; series mostly up to 76.7 µM
Method in brief: as §1

Voltage-gated inwardly rectifying potassium channel KCNH2 (Homo sapiens), sequence (Q12809 whole entry, looked up): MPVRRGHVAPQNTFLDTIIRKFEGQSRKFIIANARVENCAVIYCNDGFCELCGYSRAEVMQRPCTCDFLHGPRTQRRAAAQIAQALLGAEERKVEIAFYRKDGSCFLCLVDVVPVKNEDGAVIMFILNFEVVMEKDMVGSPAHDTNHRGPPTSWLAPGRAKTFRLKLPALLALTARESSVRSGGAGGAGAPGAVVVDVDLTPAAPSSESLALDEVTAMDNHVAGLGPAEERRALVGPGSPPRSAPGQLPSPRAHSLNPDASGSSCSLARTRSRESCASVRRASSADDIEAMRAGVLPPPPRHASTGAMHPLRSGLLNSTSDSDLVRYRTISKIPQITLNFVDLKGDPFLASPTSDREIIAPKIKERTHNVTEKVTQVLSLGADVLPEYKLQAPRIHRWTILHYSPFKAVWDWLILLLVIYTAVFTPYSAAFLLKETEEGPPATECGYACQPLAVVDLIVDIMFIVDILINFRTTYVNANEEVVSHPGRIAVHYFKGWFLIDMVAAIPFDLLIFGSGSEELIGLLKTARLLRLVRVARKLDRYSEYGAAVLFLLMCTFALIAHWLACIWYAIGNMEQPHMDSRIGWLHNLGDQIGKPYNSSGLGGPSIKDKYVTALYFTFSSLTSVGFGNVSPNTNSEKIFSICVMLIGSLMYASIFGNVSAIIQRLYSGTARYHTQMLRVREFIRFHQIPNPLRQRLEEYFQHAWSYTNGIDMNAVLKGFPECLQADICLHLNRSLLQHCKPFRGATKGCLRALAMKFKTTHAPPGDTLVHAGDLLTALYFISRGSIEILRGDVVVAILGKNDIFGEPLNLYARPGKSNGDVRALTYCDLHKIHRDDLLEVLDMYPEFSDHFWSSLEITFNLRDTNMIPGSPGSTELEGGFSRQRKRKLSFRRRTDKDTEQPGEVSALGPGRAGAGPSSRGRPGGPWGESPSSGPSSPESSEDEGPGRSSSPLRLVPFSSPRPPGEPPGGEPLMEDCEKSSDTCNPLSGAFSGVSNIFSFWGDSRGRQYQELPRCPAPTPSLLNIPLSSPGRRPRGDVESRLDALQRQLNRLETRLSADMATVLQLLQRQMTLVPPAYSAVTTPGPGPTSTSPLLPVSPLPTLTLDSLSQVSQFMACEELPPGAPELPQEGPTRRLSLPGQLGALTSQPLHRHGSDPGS
Peroxisome proliferator-activated receptor gamma (Homo sapiens), sequence (P37231 whole entry, looked up): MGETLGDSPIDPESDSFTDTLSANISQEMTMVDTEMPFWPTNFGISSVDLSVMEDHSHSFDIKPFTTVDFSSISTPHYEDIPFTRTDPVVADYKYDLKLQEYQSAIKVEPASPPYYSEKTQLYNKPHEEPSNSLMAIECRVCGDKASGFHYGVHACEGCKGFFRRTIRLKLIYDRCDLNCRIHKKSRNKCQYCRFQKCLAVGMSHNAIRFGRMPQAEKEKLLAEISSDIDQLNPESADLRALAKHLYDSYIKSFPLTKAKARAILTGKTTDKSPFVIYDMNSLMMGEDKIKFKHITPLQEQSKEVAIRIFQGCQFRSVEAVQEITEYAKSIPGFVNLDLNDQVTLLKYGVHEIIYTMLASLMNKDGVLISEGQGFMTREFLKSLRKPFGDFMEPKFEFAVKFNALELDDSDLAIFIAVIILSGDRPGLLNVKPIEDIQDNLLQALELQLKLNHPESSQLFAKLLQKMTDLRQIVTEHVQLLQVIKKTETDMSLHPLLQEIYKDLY
Vitamin D3 receptor (Homo sapiens), sequence (P11473 whole entry, looked up): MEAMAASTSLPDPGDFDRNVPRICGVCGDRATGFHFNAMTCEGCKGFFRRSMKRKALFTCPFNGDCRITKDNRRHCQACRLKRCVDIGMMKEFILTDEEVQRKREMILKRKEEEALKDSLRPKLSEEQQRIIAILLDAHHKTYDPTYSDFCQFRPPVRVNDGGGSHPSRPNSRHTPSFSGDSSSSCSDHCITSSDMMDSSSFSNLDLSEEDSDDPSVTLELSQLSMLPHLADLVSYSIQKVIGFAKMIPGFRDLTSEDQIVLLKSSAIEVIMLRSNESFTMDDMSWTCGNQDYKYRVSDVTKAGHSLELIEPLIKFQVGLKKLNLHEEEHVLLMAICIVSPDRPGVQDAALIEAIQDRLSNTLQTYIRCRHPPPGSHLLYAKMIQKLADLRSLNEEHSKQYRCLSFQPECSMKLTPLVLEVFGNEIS
Estrogen receptor (Homo sapiens), sequence (P03372 whole entry, looked up): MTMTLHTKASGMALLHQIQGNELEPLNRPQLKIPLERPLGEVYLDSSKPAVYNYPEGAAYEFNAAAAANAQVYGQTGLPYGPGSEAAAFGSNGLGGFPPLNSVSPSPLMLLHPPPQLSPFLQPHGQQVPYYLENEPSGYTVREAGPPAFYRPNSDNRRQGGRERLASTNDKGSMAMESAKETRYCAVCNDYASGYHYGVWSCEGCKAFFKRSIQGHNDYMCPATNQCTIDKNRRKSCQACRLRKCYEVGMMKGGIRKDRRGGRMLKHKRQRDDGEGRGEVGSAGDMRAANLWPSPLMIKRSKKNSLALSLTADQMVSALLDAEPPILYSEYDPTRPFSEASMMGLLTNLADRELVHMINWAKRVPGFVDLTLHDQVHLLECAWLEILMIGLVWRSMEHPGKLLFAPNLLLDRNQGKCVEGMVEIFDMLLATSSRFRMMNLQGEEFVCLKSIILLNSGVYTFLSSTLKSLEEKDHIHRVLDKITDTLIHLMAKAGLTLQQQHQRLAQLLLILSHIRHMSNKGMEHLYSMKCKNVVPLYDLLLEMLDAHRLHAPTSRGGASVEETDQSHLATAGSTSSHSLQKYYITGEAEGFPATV
Cytochrome P450 3A4 (Homo sapiens), sequence (P08684 whole entry, looked up): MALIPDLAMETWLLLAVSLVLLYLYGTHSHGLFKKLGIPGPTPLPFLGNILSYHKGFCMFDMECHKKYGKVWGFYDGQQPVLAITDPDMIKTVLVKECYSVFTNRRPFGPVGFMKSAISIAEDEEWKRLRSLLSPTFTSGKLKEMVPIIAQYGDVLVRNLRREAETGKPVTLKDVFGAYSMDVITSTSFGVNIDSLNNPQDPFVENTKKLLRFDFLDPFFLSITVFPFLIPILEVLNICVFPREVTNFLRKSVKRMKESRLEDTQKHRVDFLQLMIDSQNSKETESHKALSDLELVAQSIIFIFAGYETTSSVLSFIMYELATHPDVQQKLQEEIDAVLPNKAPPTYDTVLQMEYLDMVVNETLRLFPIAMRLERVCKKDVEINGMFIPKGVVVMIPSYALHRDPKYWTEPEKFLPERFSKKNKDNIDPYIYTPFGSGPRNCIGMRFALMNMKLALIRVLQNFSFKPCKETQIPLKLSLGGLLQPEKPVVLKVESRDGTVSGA
Nuclear receptor ROR-gamma (Homo sapiens), sequence (P51449 whole entry, looked up): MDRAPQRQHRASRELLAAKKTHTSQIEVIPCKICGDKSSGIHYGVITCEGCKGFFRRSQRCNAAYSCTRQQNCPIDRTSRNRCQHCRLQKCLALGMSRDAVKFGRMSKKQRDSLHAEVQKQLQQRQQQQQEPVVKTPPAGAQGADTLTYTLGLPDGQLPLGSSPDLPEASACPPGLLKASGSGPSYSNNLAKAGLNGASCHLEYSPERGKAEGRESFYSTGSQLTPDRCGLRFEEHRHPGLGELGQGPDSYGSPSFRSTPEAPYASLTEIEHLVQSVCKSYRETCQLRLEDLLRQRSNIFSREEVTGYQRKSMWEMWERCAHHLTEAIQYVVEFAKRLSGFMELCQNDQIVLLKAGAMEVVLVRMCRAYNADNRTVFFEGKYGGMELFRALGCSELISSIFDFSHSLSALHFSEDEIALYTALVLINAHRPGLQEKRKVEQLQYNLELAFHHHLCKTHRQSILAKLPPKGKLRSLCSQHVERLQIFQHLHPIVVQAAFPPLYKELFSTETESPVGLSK
Glucocorticoid receptor (Homo sapiens), sequence (P04150 whole entry, looked up): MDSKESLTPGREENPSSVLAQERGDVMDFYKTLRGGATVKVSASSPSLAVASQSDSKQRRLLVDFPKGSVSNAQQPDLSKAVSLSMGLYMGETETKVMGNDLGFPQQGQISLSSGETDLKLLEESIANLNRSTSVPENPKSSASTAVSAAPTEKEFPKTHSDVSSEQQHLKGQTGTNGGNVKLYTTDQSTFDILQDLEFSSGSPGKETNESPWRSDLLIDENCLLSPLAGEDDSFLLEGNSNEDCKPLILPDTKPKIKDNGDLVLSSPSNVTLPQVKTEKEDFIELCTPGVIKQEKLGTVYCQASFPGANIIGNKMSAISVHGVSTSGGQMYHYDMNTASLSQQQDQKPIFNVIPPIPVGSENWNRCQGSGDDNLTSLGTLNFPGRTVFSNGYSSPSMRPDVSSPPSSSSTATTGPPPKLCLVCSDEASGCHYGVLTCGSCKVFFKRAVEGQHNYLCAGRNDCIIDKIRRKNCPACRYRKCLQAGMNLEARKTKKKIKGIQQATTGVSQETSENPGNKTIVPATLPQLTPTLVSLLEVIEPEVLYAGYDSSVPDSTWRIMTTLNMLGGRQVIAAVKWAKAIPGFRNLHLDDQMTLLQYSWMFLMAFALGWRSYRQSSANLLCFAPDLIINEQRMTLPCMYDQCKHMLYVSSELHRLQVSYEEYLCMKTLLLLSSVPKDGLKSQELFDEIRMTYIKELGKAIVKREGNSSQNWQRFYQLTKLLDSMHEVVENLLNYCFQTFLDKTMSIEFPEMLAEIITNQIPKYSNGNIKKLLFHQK
Peroxisome proliferator-activated receptor delta (Homo sapiens), sequence (Q03181 whole entry, looked up): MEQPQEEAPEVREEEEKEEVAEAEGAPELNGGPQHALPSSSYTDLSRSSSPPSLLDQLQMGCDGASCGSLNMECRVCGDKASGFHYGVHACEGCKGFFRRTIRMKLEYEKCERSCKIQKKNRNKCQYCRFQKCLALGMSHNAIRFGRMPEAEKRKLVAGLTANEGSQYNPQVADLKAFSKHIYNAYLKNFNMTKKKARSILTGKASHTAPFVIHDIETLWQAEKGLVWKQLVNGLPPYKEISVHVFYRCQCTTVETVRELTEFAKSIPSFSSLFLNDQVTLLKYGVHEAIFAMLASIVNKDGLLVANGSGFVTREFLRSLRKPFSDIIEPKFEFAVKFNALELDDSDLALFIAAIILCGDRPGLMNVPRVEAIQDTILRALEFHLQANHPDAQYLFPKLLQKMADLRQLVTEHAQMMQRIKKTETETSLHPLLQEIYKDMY

| Structure (SMILES) | Potency [1] | outcome [2] | Potency [3] | Potency [4] | Potency [5] | activation [6] | Potency [7] | activation [8] | Potency [9] | Potency [10] | Potency [11] | activation [12] | outcome [13] | outcome [14] | Potency [15] | activation [16] | Potency [17] | outcome [18] | max response [19] | outcome [20] |
| --- | --- | --- | --- | --- | --- | --- | --- | --- | --- | --- | --- | --- | --- | --- | --- | --- | --- | --- | --- | --- |
| O=[N+]([O-])c1ccccc1-c1ccccc1 | inactive | inactive | inactive | inactive | inactive | -1.36% (inactive) | inactive | -0.891% (inactive) | inactive | inactive | – | – | – | – | – | – | – | – | – | – |
| Clc1cc(Cl)c(Cl)c(Cl)c1 | inactive | inactive | – | inactive | – | – | inactive | 0.248% (inactive) | – | inactive | inactive | 16.9% (inactive) | inactive | inactive | inactive | -0.964% (inactive) | – | – | – | – |
| Cc1cc(Cl)ccc1O | inactive | – | – | – | – | -0.272% (inactive) | inactive | – | – | inactive | inactive | 0.519% (inactive) | inactive | inactive | inactive | 0.374% (inactive) | inactive | – | – | – |
| ClCC(Cl)CCl | inactive | inactive | – | – | inactive | – | – | – | – | inactive | inactive | -1.49% (inactive) and -1.66% (inactive) | inactive | inactive | inactive | – | – | inactive | 17.7% | inactive |
| CCOP(=S)(OCC)Oc1nc(Cl)c(Cl)cc1Cl | – | inactive | inactive | inactive | 37.6 µM (active) [middle of 4 runs] | – | – | 12% (inactive) | – | inactive | 5.01 µM (active) | 0.796% (inactive) [middle of 4 runs] | inactive | – | – | -1.28% (inactive) [middle of 4 runs] | inactive | inactive | 21.6% | inactive |
| Nc1ccc([N+](=O)[O-])cc1[N+](=O)[O-] | – | inactive | inactive | inactive | – | – | 18.8 µM (active) | – | 0.944 µM (active) | inactive | inactive | – | inactive | inactive | inactive | -1.37% (inactive) | inactive | inactive | – | – |
| CN(C)C(=O)Cl | inactive | inactive | inactive | inactive | inactive | – | inactive | – | – | inactive | inactive | 12.7% (inactive) | – | inactive | – | -0.0384% (inactive) | inactive | inactive | -22.3% | – |
| C=CCc1cc(OC)c2c(c1)OCO2 | inactive | inactive | – | – | – | -0.222% (inactive) | inactive | 0.0584% (inactive) | inactive | inactive | – | -4.93% (inactive) | inactive | inactive | inactive | -0.352% (inactive) | – | inactive | – | – |
| OCCCCO | inactive | inactive | – | – | inactive | -4.12% (inactive) | inactive | -0.427% (inactive) | inactive | inactive | inactive | -5.33% (inactive) | inactive | inactive | inactive | -0.721% (inactive) | inactive | inactive | -23.5% | inactive |
| CCOP(=S)(OCC)SCCSCC | – | inactive | – | – | inactive | -1.38% (inactive) and -6.24% (inactive) | inactive | 1.01% (inactive) and -2.18% (inactive) | inactive | inactive | – | 13.6% (inactive) | inactive | – | – | -0.799% (inactive) and -0.139% (inactive) | inactive | inactive | -12.4% and 3.79% | inactive |
